Compounds with a hit are over-represented: about 1.2% of the library has one in this group of screens.
gsp agonist – agonists of gsp mutant (McCune-Albright syndrome). AID 624287. gsp mutant cells, cAMP HTRF, 30 min. 340,000 tested, 0.13% active. Potency, µM (titrated, usually from 76.9 µM), for the others: at the top dose activation (cAMP increase), actives largely listed as activators; active means well fitted activation curve with a large enough effect; inconclusive means small, poorly fitted or top-dose-only effect, or another doubt; inactive means no such curve, though single readings can be large or run the other way; cell line not stated here;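 further: phosphodiesterase inhibitor Ro 20-1724 added with compounds to block cAMP breakdown; potency means the concentration at half of the fitted maximal effect; nearly all actives have a fitted effect of over 60% in size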
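Cells in DMEM/10% FBS with G418 were pretreated with compounds in DMSO plus […] (300 uM stock) for 30 min at 37C. cAMP was measured by HTRF (cAMP-d2 plus anti-cAMP antibody-K) after 30 min at room temperature.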
gsp antag – antagonizes gsp, the McCune-Albright syndrome mutation | gsp-mutant cells, cAMP HTRF, 30 min | Potency, µM (titrated, usually from 76.9 µM), for the others: at the highest dose activity change, negative = inhibition, most hits filed as inhibitors | 340,000 tested, 0.4% active | AID 624288; calls by dose curve; cell line not stated here;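 further: intracellular cAMP measured with PDE inhibitor Ro 20-1724 present during compound exposure; potency means the concentration at half of the fitted maximal effect; on the % scale 0 is the no-effect control and ±100 the full control effect; nearly all actives have a fitted effect of over 65% in size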
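HTRF cAMP measurement after 30 min RT detection following 30 min, 37C compound treatment alongside […] (added as 300 uM solution) in G418-selected cells seeded at 2000/well and grown 16–24 h.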
pAkt inh – inhibitors of Akt phosphorylation; Neuro2A IGF-stimulated pAkt S473 HTRF, 20 min; hits give low values; activity change, % for hits at 50 µM; 360,000 tested, 0.32% active; AID 651550; in the data active means activity change below about -80%; inconclusive means mostly about -51% to -80%; further: on the % scale 0 is the no-effect control and ±100 the full control effect
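Neuro2A cells (4,500/well, DMEM with 0.5% FBS) were treated with compound at a single 50 µM final concentration, stimulated with 6 nM IGF for 20 min at 37 °C, and lysed. Phospho-Akt Ser473 was read by HTRF as 665/615 ratio ×10^4.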
RXFP1 antag – antagonists of human relaxin receptor RXFP1. 350,000 tested, 0.59% active. Q9HBX9. activity change, negative = inhibition, % at 57.5 µM. AID 1259400. HEK293-RXFP1, relaxin-stimulated cAMP HTRF, 30 min; hits give low values;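 active means activity change of -60% or lower, but not beyond a set lower limit; inconclusive means change between -60% and -40%, or beyond the set limit; inactive means change above -40%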; further: on the % scale 0 is the no-effect control and ±100 the full control effect
Target sequence (Q9HBX9 whole entry, looked up): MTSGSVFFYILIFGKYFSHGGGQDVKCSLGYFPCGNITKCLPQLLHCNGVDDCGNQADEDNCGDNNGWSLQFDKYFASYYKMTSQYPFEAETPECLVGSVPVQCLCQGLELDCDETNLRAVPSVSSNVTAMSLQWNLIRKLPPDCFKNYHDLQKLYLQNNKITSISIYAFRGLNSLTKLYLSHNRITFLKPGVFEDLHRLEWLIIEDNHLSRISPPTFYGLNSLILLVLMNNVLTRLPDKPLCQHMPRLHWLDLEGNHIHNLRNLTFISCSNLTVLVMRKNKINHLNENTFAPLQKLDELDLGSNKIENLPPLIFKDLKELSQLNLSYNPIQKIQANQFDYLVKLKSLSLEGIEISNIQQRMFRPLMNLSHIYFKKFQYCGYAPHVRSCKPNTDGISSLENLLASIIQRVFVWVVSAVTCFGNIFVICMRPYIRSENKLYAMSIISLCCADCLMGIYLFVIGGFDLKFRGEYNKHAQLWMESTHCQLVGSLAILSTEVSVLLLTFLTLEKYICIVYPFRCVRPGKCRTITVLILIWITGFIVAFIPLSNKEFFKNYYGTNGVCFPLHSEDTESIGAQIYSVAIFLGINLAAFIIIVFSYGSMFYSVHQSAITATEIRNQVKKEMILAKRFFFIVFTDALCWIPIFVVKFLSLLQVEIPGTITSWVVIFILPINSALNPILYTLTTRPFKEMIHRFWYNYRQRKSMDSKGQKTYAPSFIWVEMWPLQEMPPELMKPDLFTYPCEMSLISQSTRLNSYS
RXFP1 agonist – RXFP1 (human) receptor agonism. HEK293T-RXFP1 cAMP TR-FRET, 30 min; response scale: percent of porcine relaxin response, buffer zero. 370,000 tested, 0.3% active. Potency, µM (titrated, usually from 57.5 µM), inactives show at the top dose activation, usual class: activators. AID 2676. Q9HBX9; active means well fitted activation curve with a large enough effect; inconclusive means small, poorly fitted or top-dose-only effect; further: potency means the concentration at half of the fitted maximal effect; on the % scale 0 is the no-effect control and ±100 the full control effect; nearly all actives have a fitted effect of over 60% in size
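HEK293T cells stably expressing RXFP1 were pretreated with the PDE4 inhibitor Ro 20174, exposed to compounds for 30 min at 37C, lysed, and cAMP was read by TR-FRET. Data normalized to buffer (basal) and 29 nM porcine relaxin (100%).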
* marks the source's active call; other numbers are inactive results; i = inactive; ? = inconclusive; . = no result given; [ ] = dose if it differs, or a comment.

SMILES	gsp agonist	gsp antag	pAkt inh	RXFP1 antag	RXFP1 agonist
CCc1ccccc1NS(=O)(=O)c1ccc(OC)c2ncccc12	0.2%	28.2µM*	i	?	0.8%
Cc1cc(N2CCOCC2)nc(SCc2ccc(Cl)cc2Cl)n1	-0.7%	-7.0%	-109.9%*	-6.8	0.3%
CCOCCn1ccc2c(OCC(=O)NCc3ccc(F)cc3)cccc2c1=O	.	.	.	.	0.0%
COc1cc(NC(=O)Cn2nc3c(cc2=O)CC(C)CC3)cc(OC)c1OC (configuration not stated)	.	.	.	9.7	3.0%
CCOCCCn1c(SCC(=O)Nc2ccccc2OC)nc2ccccc2c1=O	7.9%	-6.2%	i	-0.4	3.5%
COc1ccc(CCC(=O)Nc2cc(Cl)ccc2N2CCN(C)CC2)cc1	-20.3%	0.9%	-107.1%*	-2.2	3.6%
Cc1ccc(N(C)C(=O)c2cc(S(=O)(=O)N3CCc4ccccc43)cn2C)cc1	-64.9%	-8.1%	i	2.7	1.2%
COc1ccc(NC(=O)CCCc2nnc3n(C)c(=O)c4sccc4n23)cc1	?	9.5%	.	4.3	15.8µM*
COc1cc(/C=C2/C(=N)N3OC(C)=CC3=NC2=O)ccc1OC(=O)c1ccco1	6.1%[15.4 µM]	-4.3%	i	-74.7*	2.4%
COc1cccc(-c2csc(N3CCN(C(=S)NCC(C)C)CC3)n2)c1	?	?	i	-14.6	-0.7%
Cc1cc(C)c2c(CN3CCN(c4ccccc4)CC3)cc(=O)oc2c1	.	.	i	.	.
O=C(CN(C(=O)c1csnn1)c1ccc(Cl)cc1)NC1CCCC1	15.4%	5.1%	i	-9.0	3.0%
Cn1c2cc(Br)sc2c2cnn(Cc3c(F)cccc3F)c(=O)c21	.	.	.	.	2.0%
O=C(CSC1=Nc2ccccc2C2=NC(Cc3ccccc3)C(=O)N12)Nc1cccc(Cl)c1 (configuration not stated)	.	.	.	-0.3	2.5%
CN/C=C1\C(=O)C(C)(C)Oc2ccc3ccc(=O)oc3c21	-3.0%	-8.0%	-93.5%*	-9.4	1.3%
COc1ccc(S(=O)(=O)N(CC(=O)NCc2cccnc2)Cc2ccccc2)cc1	1.4%[15.4 µM]	11.2µM*	i	-3.4	0.2%
CC1CCN(c2nnc(-c3cccs3)c3ccccc23)CC1	-48.7%	?	i	-30.2	2.2%
CCOC(=O)c1sc(NC(=O)c2ccc(Br)o2)cc1C	7.4%	-9.9%	i	-62.6*	-1.2%
Cc1ccc(S(=O)(=O)C(C#N)c2nc3ccccc3nc2N2CC(C)OC(C)C2)cc1C (configuration not stated)	0.0%	39.8µM*	i	0.1	2.2%
Cc1oc2ncn(CC(C)C)c(=O)c2c1C(=O)NCc1cccc(Cl)c1	.	.	.	.	-0.8%
O=C(CN1C(=O)C(=O)N(CCC2=CCCCC2)C1=O)c1c[nH]c2ccccc12	18.1%[15.4 µM]	-19.4%	i	-66.4*	.
COc1ccc(Cn2c(=O)c3oc4ccccc4c3n(Cc3ccccc3)c2=O)cc1	.	.	.	-17.5	22.7%
Cc1cccc(CNC(=O)c2oc3c(c2C)-c2nn(Cc4ccccc4Cl)cc2CC3)c1	.	.	.	-66.1*	12.2%
CCOC(=O)c1ccccc1NC(=O)N1CCN2CCCCC2C1 (configuration not stated)	.	.	.	-15.0	0.3%
Cc1ccc(C(=O)Nc2ccccc2C(=O)O)cc1S(=O)(=O)N1CCCCCC1	.	.	.	-102.4*	-0.2%
SMILES	gsp agonist	gsp antag	pAkt inh	RXFP1 antag	RXFP1 agonist
Cc1cc(=O)[nH]c2nnc(SCC(=O)Nc3ccc(OC(F)(F)F)cc3)n12	.	.	.	5.5	-0.8%
COc1cccc(C2CC(=O)Nc3c2c(=O)n(C)c2ncnn32)c1OC (configuration not stated)	.	.	.	.	1.1%
Cc1cc(CN(C)C(=O)c2cc(COc3ccc4ncccc4c3)on2)on1	18.6%	-20.0%	i	0.8	5.4%
CC(C)CCn1c2ccccc2c2cc(CC(N)=O)ccc21	2.1%	1.4%	i	-72.4*	0.4%
Cc1ccc(-n2ncc3c(N4CCCC4)ncnc32)c(C)c1	-15.3%	4.4%	.	1.4	5.0%
COC(=O)c1ccc2c(=O)n(-c3ccccc3)c(=S)[nH]c2c1	-33.4%	-12.9%	i	-98.7*	-1.0%
CCN1CCN(Cc2c(O)ccc3oc(C)c(C(=O)Nc4cccc(C(F)(F)F)c4)c23)CC1	.	.	.	-9.0	-0.9%
CCOC(=O)c1sc2nc(CC(=O)OC)nc(NCc3ccco3)c2c1C	?	?	i	.	-1.0%
c1ccc(-c2nn3c(C4CCCCC4)nnc3s2)nc1	-4.0%	7.6%[15.4 µM]	i	-11.0	1.6%
O=C(Nc1nnc(C2=COCCO2)o1)c1ccc(Cc2ccccc2)cc1	3.5%[15.4 µM]	4.4%	i	-65.1*	0.0%
COc1ccccc1NC(=O)Cn1cnc2sc(C(=O)Nc3ccc(OC)c(OC)c3)c(C)c2c1=O	5.0%	5.9%	i	-71.3*	2.7%
Cc1ccn2c(c1)nc(=O)c1cc(S(=O)(=O)N3CCCCC3)ccc12	3.9%[15.4 µM]	-9.9%	i	-8.7	4.9%
CC(NC(=O)/C(C#N)=C/c1ccc(Cl)c([N+](=O)[O-])c1)c1ccccc1 (configuration not stated)	6.8%	8.0%	i	-104.4*	-1.3%
O=S(=O)(c1ccccc1)[C@@]1(c2ccc(Br)cc2)C[C@@H]2ON=C(c3ccccc3)[C@@H]2C1	.	11.2µM*	i	.	-0.1%
CCC1CN(C(=O)N2CCC(C(=O)NCCc3cc(OC)ccc3OC)CC2)c2ccccc2O1 (configuration not stated)	.	.	.	-5.7	-0.5%
COC(=O)c1sc2nc(C)nc(SCC(=O)N3CCC(C(=O)O)CC3)c2c1C	15.8µM*	-0.1%	i	5.1	?
Cc1nc2c(C(=O)NCCc3ccc(Cl)cc3)cnn2c(C)c1Cc1c(F)cccc1Cl	.	.	.	-21.0	0.8%
Cc1ccc(C)c(NC(=O)c2ccc3c(c2)N(Cc2ccc(F)cc2)C(=O)CS3=O)c1 (configuration not stated)	-0.7%	-3.9%	i	.	-0.4%
Cc1cccnc1CN1CCN(C(=O)c2cc(COc3ccc4ncccc4c3)on2)CC1	0.4%[15.4 µM]	31.6µM*	i	-11.4	0.5%
Cc1[nH][nH]c(=O)c1C(c1ccc(F)cc1)c1c(C)[nH][nH]c1=O	-10.8%	4.8%	i	-4.8	-2.4%
CC(=O)OCC(=O)Nc1cc(C#N)cc(NC(=O)COC(C)=O)c1Cl	.	.	.	21.2	.
CC1(C)CC(=O)c2cc(C(=O)Nc3ccc(Cl)cc3)c(=O)[nH]c2C1	.	.	.	-10.9	?
O=C(COc1ccc(C(=S)N2CCOCC2)cc1)N1CCCC1	13.5%	6.4%	-124.4%*	1.3	0.6%
CC(=O)N(C1=C(Cl)C(=O)c2ccccc2C1=O)C1CCCCC1	27.9%[15.4 µM]	?	i	-98.7*	-2.7%
Cc1ccc(CN(Cc2ccco2)C(=O)COc2cccc(C)c2C)o1	.	.	.	-96.1*	-0.1%
CC1CCCN(C(=O)CSc2c3c(nc4cc(Cl)ccc24)CCCC3)C1 (configuration not stated)	.	.	.	-17.7	14.9%
CN(C)c1ccc(N/C=C/C(=O)c2ccccc2)cc1	9.1%	-10.8%	i	-109.6*	-3.0%
CCOC(=O)C/C(C)=N\Nc1nc(-c2ccccc2)cs1	7.0%[15.4 µM]	8.91µM*	i	-18.7	-2.2%

Screening results from PubChem.
